Sampled rows, rich in hits. Any-hit rate of the full collection: about 1.7%.
PTHR1 ag = qHTS for PTHR1 Agonists: Primary Screen; HEK293 GP2 PTHR1 cells, GloSensor cAMP luminescence, 1 h; 410,000 compounds, 0.075% hits; Potency, µM (series often up to 115 µM), without a hit: at the top dose activation, actives largely listed as activators; AID 743266, 2014; further: nearly all actives have a fitted effect of over 55% in size
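HEK-293-derived GP2 cells expressing PTHR1 and a GloSensor cAMP reporter, 3,000/well, plated overnight, given luciferin plus IBMX (each 0.5 mM as added) for 1 h at 37 °C, then compound for 1 h at 37 °C. Luminescence was read after 15 min at room temperature.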
GLP-1R agonist = qHTS of GLP-1 Receptor Agonists. HEK293 GLP-1R CRE-luciferase, luminescence, 4-6 h; cells express a hypersensitive GLP-1R form. Glucagon-like peptide 1 receptor (Homo sapiens), P43220. 380,000 compounds, 0.007% hits. Potency, µM (titrated, usually from 45.6 µM), without a hit: at the highest dose activation, most hits filed as activators. AID 624172, 2012; further: % of control where 0% means no effect
Target sequence (P43220 whole entry, looked up): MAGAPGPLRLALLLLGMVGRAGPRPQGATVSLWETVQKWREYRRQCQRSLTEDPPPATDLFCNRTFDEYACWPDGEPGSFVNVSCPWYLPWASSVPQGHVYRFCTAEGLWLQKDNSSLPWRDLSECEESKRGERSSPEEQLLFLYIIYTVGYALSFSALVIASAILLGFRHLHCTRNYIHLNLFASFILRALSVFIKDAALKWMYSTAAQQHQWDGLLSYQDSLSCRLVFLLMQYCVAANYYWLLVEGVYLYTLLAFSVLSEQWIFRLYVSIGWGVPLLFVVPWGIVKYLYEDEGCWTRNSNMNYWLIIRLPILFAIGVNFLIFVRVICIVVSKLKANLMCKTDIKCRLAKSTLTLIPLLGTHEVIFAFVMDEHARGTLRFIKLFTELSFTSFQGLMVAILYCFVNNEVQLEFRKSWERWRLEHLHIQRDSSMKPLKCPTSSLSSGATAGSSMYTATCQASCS
GLP1R cytotox = qHTS of GLP-1 Receptor Inverse Agonists: Cytotox Screen; AID 624418, 2012; HEK293 cAMP-luciferase reporter cells, luminescence, 24 h; Potency, µM (series often up to 38.3 µM), for the others: top-dose activity change, negative = inhibition, most hits filed as inhibitors; 410,000 compounds, 0.13% hits;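 further: loss of luciferase light is scored as toxicity; on the % scale 0 is the no-effect control and ±100 the full control effect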
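Quantitative HTS format, 1536 wells, 200 cells/uL seeded. Compounds: 23 nL, 24 h, 37 °C. Detection: luciferase reagent, luminescence at 12 min RT; decreased signal taken as cytotoxic.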
GLP-1R inv ag = qHTS of GLP-1 Receptor Inverse Agonists (Inhibition Mode) | Glucagon-like peptide 1 receptor (Homo sapiens), P43220 | HEK293 GLP-1R CRE-luciferase, luminescence, 24 h; GLP-1R form is constitutively active | Potency, µM (top dose mostly 38.3 µM), inactives show top-dose activity change, negative = inhibition, actives largely listed as inhibitors | 410,000 compounds, 1.6% hits | AID 624417, 2012; further: on the % scale 0 is the no-effect control and ±100 the full control effect; nearly all actives have a fitted effect of over 55% in size
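Constitutively active GLP-1R drives a cAMP-responsive luciferase in stably transfected HEK293 cells; test compounds are added after overnight (12 h) attachment and left 24 hr, and signal loss in luminescence marks inhibition.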
The depositor's hits bear a star; i = inactive; ? = inconclusive; . = no result shown; [ ] = dose if it differs, or a comment. The call rests on the fitted dose curve; in most records, active means well fitted curve in the direction sought with a large enough effect; inconclusive means small, poorly fitted or top-dose-only effect, or another doubt; inactive means no such curve, though single readings can be large; an effect the other way counts as inactive or inconclusive. Potency means the concentration at half of the fitted maximal effect.

SMILES | PTHR1 ag | GLP-1R agonist | GLP1R cytotox | GLP-1R inv ag
O=C(Nc1ccc(F)cc1F)c1cc(CN2CCOCC2)on1 | -15% | . | -3% | 4%
Cc1ccc(CN2CCCC(CO)(Cc3ccccc3C)C2)s1 (stereo not given) | -7% | 8% | ? | 8.9µM*
C(=C1NCCN1)c1cccc2ccccc12 | . | -3% | . | .
COc1cc(/C=N/N=C2/C(=O)Nc3ccccc32)ccc1O | i | 6% | ? | 86%
CC(C)CN=C(NS(=O)(=O)c1ccccc1)C(Cl)(Cl)Cl | -3% | -24% | -1% | 7.9µM*
S=C(NC1CCCCC1)NN(c1ccccc1)c1ccccc1 | -6% | -3% | ? | 10µM*
O=c1c2c(nc(NCCO)n1CC1CCCCC1)-c1ccccc1CC21CCCC1 | i | 1% | ? | 4µM*
COc1cc(C(=O)Nc2cccc(OCc3cc(=O)n4cc(C)sc4n3)c2)cc(OC)c1OC | -12% | 1% | -12% | 9%
CCc1cccc(C)c1NC(=O)COCc1cc(-c2ccc3c(c2)OCO3)on1 | -86% | . | 5% | -27%
c1ccc(CN2CCC(CNc3ncnc4ccccc34)C2)cc1 (stereo not given) | -7% | 2% | -25% | ?
O=C(CSc1cn(CC(=O)N2CCCCC2)c2ccccc12)NCc1ccccc1Cl | -17% | . | -15% | ?
COc1ccc(CCc2ccnc3ccccc23)cc1 | -20% | 38% | -1% | ?
CC(C)c1ccc(NC(=O)C(c2ccc3c(c2)OCO3)N2CCN(C(=O)c3ccco3)CC2)cc1 (stereo not given) | i | 1% | -29% | 10µM*
COc1cc(OC)nc(-n2ncc(Br)c(Br)c2=O)n1 | -30% | -5% | 3.2µM* | ?
Cc1cccc(NC(=O)Nc2nnc(N(C)C3CCCCC3)s2)c1C | -13% | . | 0% | -1%
Cc1cc(C)c(CN2CCN(C(=O)Cn3cnc4c(NCc5ccccc5)ncnc43)CC2)c(C)c1 | -28% | 1% | -3% | 8.9µM*
COc1ccc2oc(=O)c(C(=O)N3CCN(c4ccc(C)cc4)CC3)cc2c1 | -33% | 0% | -8% | -2%
Cc1noc(C)c1CCC(=O)NC1CCCN(Cc2ccc(Cl)cc2)C1 (stereo not given) | -12% | -6% | -2% | -5%
CCCCN(CCCNC(=O)c1ccc2c(c1)NC(=O)CN2C)c1ccccc1 | -54% | -8% | -1% | 2.8µM*
CCN(CC)CCNC(=O)c1sc2nc(C)cc(C)c2c1-n1cccc1 | i | . | 7% | -7%
Cc1ccc(C)c(N(CC(=O)Nc2cc(Cl)ccc2Oc2ccccc2)S(C)(=O)=O)c1 | -18%[57.5 µM] | -8% | -2% | 5µM*
CCCCCn1c(=N)n(CC(O)COc2cccc(C)c2)c2ccccc21 (stereo not given) | -52% | . | ? | 11µM*
COc1ccc(NC(=O)[C@H](Cc2c[nH]c3ccccc23)NC(=O)[C@@H]2Cc3ccccc3CN2)cc1 | -14% | 0% | -10% | 5.6µM*
CCC(C)N(C)Cc1cccc(C2(O)CCN(S(=O)(=O)c3ccc(F)c(C)c3)CC2)c1 (stereo not given) | -23% | 1% | ? | 2.5µM*
COc1ccc(Cl)cc1NC(=O)N1CCC2(CC1)Oc1ccccc1C(=O)N2Cc1ccc(F)cc1 | i | . | 0% | -16%
SMILES | PTHR1 ag | GLP-1R agonist | GLP1R cytotox | GLP-1R inv ag
COc1ccccc1-c1oc2ccccc2c1C#CC(C)(C)O | -25% | 14% | 6% | 10µM*
CC(C)(C)c1ccc(C(=O)c2c[nH]c(C(=O)NCc3cccnc3)c2)cc1 | -40% | 1% | -2% | 107%
C=CCc1cc(Cl)ccc1OCCNCCCOC | -2% | -1% | ? | 4.5µM*
Cc1ccc(OCCCC(=O)Nc2ccc(Cl)c(S(=O)(=O)N3CCOCC3)c2)cc1 | -46% | -4% | -2% | 11µM*
CC(=O)c1ccc(NC(=O)CCCc2nc(-c3cccc(C)c3)no2)cc1 | -16% | . | 5% | -1%
CCn1cc2nc(SCc3cccc(C)c3)n(CCc3ccccc3)c(=O)c2n1 | -6% | . | -22% | 7.9µM*
Cc1cc(NC(=O)Cn2c(=O)nc(-c3ccccc3F)c3cc(Cl)ccc32)ccc1Br | -13% | 1% | 1% | 0%
C(=N\Nc1nc2ccccc2[nH]1)/c1ccc2ncccc2c1 | -65% | 9% | ? | ?
COc1cc(C2C(=O)N(C3CCCCC3)CC(=O)N2Cc2ccc(C)cc2)ccc1OC(C)C (stereo not given) | 21% | . | -3% | 3%
CC(C)CNC(=O)c1nc(-c2ccccc2)n(-c2ccccc2)n1 | -9%[57.5 µM] | 4% | -9% | 13µM*
CC1Cc2ccccc2N1S(=O)(=O)c1cnc(Cl)c(Cl)c1 (stereo not given) | -38% | 3% | 0% | ?
CCc1ccc(Cn2c(CNS(=O)(=O)c3ccc(Cl)s3)nc3cccnc32)cc1 | -14% | . | -3% | 1%
COc1ccc(-c2cc3ccccc3n2CC(O)CN2CCCCC2)cc1 (stereo not given) | ? | 0% | 0% | -5%
O=C1COc2ccc(C(=O)CSc3ccccc3C(=O)O)cc2N1 | -1% | -1% | 15% | 1%
CCc1ccccc1NC(=O)Nc1ccc2c(c1)N(CC)C(=O)c1ccccc1S2 | -8% | . | -16% | 5µM*
NS(=O)(=O)c1ccc(NC(=O)Nc2ccc(S(N)(=O)=O)cc2)cc1 | ? | 0% | 12% | 0%
Cc1nc(C(=O)N2CCc3c([nH]c4ccccc34)C2c2cc(F)ccc2F)cs1 (stereo not given) | i | ? | 4% | 11µM*
CC(=O)N(CCC(Cc1ccccc1)c1ccc2c(c1)OCO2)Cc1ccc(Cl)cc1 (stereo not given) | -23%[57.5 µM] | -2% | ? | 11µM*
CC(=O)c1ccc(OCCCC(=O)Nc2ccc(Cl)c(S(=O)(=O)N3CCOCC3)c2)cc1 | -47% | 2% | -7% | 1%
CCCC(=O)NCC(c1ccc2c(c1)OCO2)N1CCN(c2ccc(F)cc2)CC1 (stereo not given) | 0% | . | 1% | -17%
CCN(C(=O)CSc1nc2ccccc2nc1Cc1ccc(F)cc1)c1cccc(C)c1 | -4% | . | 0% | 14%
CC(Sc1nnc(CN2CCCC2)n1Cc1ccccc1)C(=O)Nc1ccc(F)cc1Cl (stereo not given) | i | 22% | -4% | 5.6µM*
COc1ccc(OC)c(NC(=S)NCCC(c2ccccc2)c2ccccc2)c1 | -34% | 2% | -20% | 8.9µM*
COc1ccc(CNC(=O)/C=C/c2ccccc2[N+](=O)[O-])cc1 | i | -2% | -8% | 15%
CCCNCC1C(Oc2ccc(Cl)cc2Cl)C(=O)N1c1cccc(C)c1C (stereo not given) | -1% | 0% | ? | ?
